Most compounds without a hit are left out; they make up all but 2.1% or so of the library.
Rce1 inh – blocks yeast Ras-converting enzyme | calls only | yeast membranes, quenched prenylated peptide cleavage fluorescence | 290,000 tested, 0.27% active | AID 2563 | Q03530;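 active means fall in fluorescence gain of 50% or more versus controls, with final raw signal at or below 3038400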;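 further: plate controls were neutral control wells for no effect and wells lacking membranes for full effect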
Target sequence (Q03530 whole entry, looked up): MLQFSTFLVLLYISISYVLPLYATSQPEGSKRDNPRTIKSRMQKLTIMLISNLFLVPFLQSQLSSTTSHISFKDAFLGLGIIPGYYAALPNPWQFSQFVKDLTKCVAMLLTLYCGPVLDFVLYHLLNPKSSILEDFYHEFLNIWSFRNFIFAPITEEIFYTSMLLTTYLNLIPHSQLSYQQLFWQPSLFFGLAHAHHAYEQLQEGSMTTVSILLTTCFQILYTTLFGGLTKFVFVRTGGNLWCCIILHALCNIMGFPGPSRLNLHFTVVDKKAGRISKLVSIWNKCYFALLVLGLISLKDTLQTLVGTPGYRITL
PLC-beta3 inh – PLC-beta3 (human) inhibition, primary screen; Q01970; Purified PLC-beta3, fluorogenic substrate, fluorescence; 370,000 tested, 0.18% active; inhibition, % at 12.2 µM; in the data active means inhibition above about 11%;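 further: 0% = median of compound wells on plate and 100% = full blocker control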
ADAM17 inh – inhibitors of human ADAM17; P78536; recombinant ADAM17, EDANS/DABCYL FRET peptide cleavage; inhibition, % at 6.95 µM; 370,000 tested, 0.83% active; AID 720648;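 active means inhibition above the mean of compounds lying between control limits plus 3 SD, set per campaign, cut at about 8.5% in these data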;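 further: 0% = DMSO-only wells as the low control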
PLCg1 inh – inhibitors of human phospholipase C gamma1; P19174; purified PLC-gamma1, fluorogenic substrate, fluorescence; inhibition, % at 12.2 µM; 370,000 tested, 0.84% active; AID 720700
ADAM10 inh – inhibits human ADAM10 | AID 720582 | O14672 | recombinant ADAM10, EDANS/DABCYL FRET peptide cleavage, 3 h | 370,000 tested, 0.62% active | inhibition, % at 7 µM;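 active means inhibition above a per-campaign cutoff equal to the mean of compounds falling between control-based bounds plus 3 SD, cut at about 20% in these data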;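 further: 0% = DMSO wells while the 100% control is not disclosed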
PLCgamma1 ctr – PLC-gamma1 inhibition, counter-screen for PLC-beta3 hits; shares compounds with PLCg1 inh; purified PLC-gamma1, fluorogenic substrate, fluorescence; inhibition, % at 12.3 µM; 3,300 tested, 3.1% active
PLCbeta3 conf – human PLC-beta3 inhibition, confirmation | 3,300 tested, 1% active | shares compounds with PLCg1 inh | inhibition, % at 12.3 µM | purified PLC-beta3, fluorogenic substrate fluorescence; in the data active means inhibition above about 11%
* hit, by the source's call; i = inactive; . = not tested or not shown. Unless noted, no stated cut-off is given here; in the data, active means inhibition above about 9.5%; inactive means the rest.

SMILES | Rce1 inh | PLC-beta3 inh | ADAM17 inh | PLCg1 inh | ADAM10 inh | PLCgamma1 ctr | PLCbeta3 conf
CCOC(=O)C1(CC2CCCCO2)CCN(S(=O)(=O)c2c(C)nn(C)c2C)CC1 (stereo unspecified) | i | 13* | 4 | 13* | 1 | -6 | -3
CC(O)CNCCCOc1ccc(Cl)cc1C(C)(C)C (stereo unspecified) | i | 1 | -3 | 12* | 11 | -4 | 3
O=C(c1cc(Cl)cc(Cl)c1)N1CCC2CC1c1cc(N3CCCCC3)ccc12 (stereo unspecified) | . | -1 | 0 | -2 | -5 | . | .
O=C(NCc1cccnc1)c1cc(C2CCCN(C(=O)c3cccs3)C2)on1 (stereo unspecified) | . | 9 | 8 | 16* | -9 | -1 | 5
Cc1ccc(S(=O)(=O)N2CCN(C(=O)Cn3nc(C)c([N+](=O)[O-])c3C)CC2)cc1 | . | -4 | 2 | 1 | -2 | . | .
COCCn1c(SCC(=O)N2CCC(C)CC2)nc2c(c1=O)SCC2 | i | -9 | 0 | 5 | -12 | . | .
Cc1cc(NS(=O)(=O)c2ccc(NC(=O)c3ccc([N+](=O)[O-])cc3)cc2)nc(C)n1 | . | -1 | -2 | 6 | -14 | . | .
Cc1ccc(N(CC(=O)NC2CCC(C)CC2)S(=O)(=O)c2cccnc2)cc1 (stereo unspecified) | i | 12* | 4 | 8 | 6 | -8 | -4
O=C(Cn1nc(C(=O)O)c2ccccc2c1=O)Nc1ccc2c(c1)C(=O)c1ccccc1C2=O | i | . | . | . | . | . | .
CCOC(=O)C1=CCN(S(=O)(=O)c2ccc(C)cc2)C1c1cccc2ccccc12 (stereo unspecified) | . | 2 | 7 | 4 | 5 | . | .
CCOC(=O)c1sc(NC(=S)NC(=O)C2CCCC2)cc1C | i | 0 | 0 | 0 | -2 | . | .
c1ccc(-c2nnc(SCC3CCCCO3)nc2-c2ccccc2)cc1 (stereo unspecified) | i | 7 | 6 | 17* | 2 | -2 | 1
Cc1[nH]c(=O)sc1C(=O)NCc1ccc([N+](=O)[O-])cc1 | . | 3 | -2 | 3 | 0 | . | .
O=[N+]([O-])c1ccc2[nH]cc(S(=O)(=O)N3CCN(c4cccc(Cl)c4)CC3)c2c1 | i | 1 | 0 | 10* | 10 | 14* | 10
C[C@@H]1CN([C@H](C)CO)S(=O)(=O)c2ccc(Br)cc2O[C@H]1CN(C)C(=O)Nc1ccccc1 | . | 4 | -1 | 1 | -1 | . | .
CC(C)N(Cc1nc(-c2ccccc2)no1)C(=O)CN(C)S(=O)(=O)c1ccccc1 | i | 6 | -3 | 9.6* | 5 | 8 | 0
COc1ccc(C)cc1NC(=O)CSc1nnc(COc2ccccc2)n1Cc1ccco1 | i | 3 | 6 | 9 | 15 | . | .
CCCc1nc2c3ccccc3ccn2c1Cc1cccc(F)c1 | . | -37 | -24 | -30 | -114 | . | .
CN1CC(c2ccccn2)C2(SC(=S)N(Cc3ccccc3)C2=O)C12C(=O)Nc1ccccc12 (stereo unspecified) | i | 0 | -8 | -1 | -2 | . | .
CO/N=C/c1ccc(N2CCN(C(=O)c3ccc(F)cc3)CC2)c([N+](=O)[O-])c1 | i | 2 | 3 | 0 | 2 | . | .
CCN(C(=O)COC(=O)COc1ccc(Cl)c(C)c1)C1CCS(=O)(=O)C1 (stereo unspecified) | . | 0 | -3 | -2 | -9 | . | .
Cc1ccc(S(=O)(=O)N(C)CCCC(=O)N2CCN(C=O)CC2)cc1 | i | 11* | 4 | 10* | -1 | -1 | 6
CCc1cccc(CC)c1NC(=S)N1CCn2cccc2C1c1cccnc1 (stereo unspecified) | i | -14 | -3 | -9 | -8 | . | .
Cc1cccc(NC(=O)CSc2nnc3ccc(-c4ccccn4)nn23)c1 | i | -6 | -5 | -2 | -13 | . | .
CC(=O)N(Cc1ccccc1)c1nccs1 | . | 0 | 0 | 3 | 0 | . | .
SMILES | Rce1 inh | PLC-beta3 inh | ADAM17 inh | PLCg1 inh | ADAM10 inh | PLCgamma1 ctr | PLCbeta3 conf
O=c1cc2c(=O)oc3cc(O)c(O)oc3c2c(O)c1O | i | -39 | -2 | 33* | -1 | -279 | -322
O=C(c1ccccc1)c1ccc(OCC(O)CNCc2ccc(Cl)cc2)cc1 (stereo unspecified) | i | 3 | 2 | 12* | 16 | -2 | -1
O=c1cc(-c2ccccc2)oc2cc(O)c(O)c(O)c12 | . | -9 | 1 | -5 | -2 | . | .
CS/C(Nc1cc(Cl)ccc1Cl)=C(/C#N)C(=O)c1ccco1 | i | -17 | 1 | -7 | 3 | . | .
COc1ccccc1/C=C/C(=O)OCCN1C(=O)c2ccccc2C1=O | i | -4 | 3 | 11* | -9 | -14 | -12
COC(=O)c1scc(C)c1-n1ccc(C(=O)C(=O)N(C)C)c1 | i | 13* | 5 | 7 | 10 | -4 | -1
COc1cc(S(=O)(=O)N2CCOCC2)ccc1NC(=O)COC(=O)c1cc(OC)c(OC)c(OC)c1 | . | 2 | 1 | 1 | -1 | . | .
COCc1nnc(NC(C)=O)s1 | i | 2 | 0 | -1 | 4 | . | .
COc1ccc(NC(=O)CCN2CCCCC2)cc1 | i | -1 | -4 | 1 | -1 | . | .
Cn1cccc1C(=O)OCC(=O)Nc1cccc(S(=O)(=O)N2CCOCC2)c1 | i | 0 | 0 | 11* | 13 | -4 | -1
COc1ccc([N+](=O)[O-])cc1NC(=O)C(C)OC(=O)CSC(C)C(=O)Nc1cc(C)on1 (stereo unspecified) | i | 4 | 4 | 10* | 3 | -2 | 0
CN(C)S(=O)(=O)n1cc(/C=C(\NC(=O)c2ccccc2Cl)C(=O)NCCN2CCOCC2)c2ccccc21 | i | -3 | -3 | 12* | 6 | 0 | 3
O=S(=O)(c1ccc(NC(=S)Nc2ccccc2)cc1)N1CCOCC1 | i | 3 | -4 | 1 | 2 | . | .
O=C(CSc1nnc(CCCN2C(=O)c3cccc4cccc(c34)C2=O)n1-c1ccccc1)NCCCN1CCOCC1 | i | 3 | -3 | 11* | -18 | -8 | -2
CC(=O)NS(=O)(=O)c1ccc(N=NN2CCCCCC2)cc1 | i | 6 | 0 | 2 | 6 | . | .
COc1ccc(CCNC(=O)C2CC(O)CN2S(=O)(=O)c2ccc(Cl)cc2)cc1OC (stereo unspecified) | . | -1 | -4 | 1 | -14 | . | .
CCOC(=O)c1sc(-c2ccccc2)cc1NC(=O)CSc1nnnn1C | i | 3 | 6 | 13* | 11 | -6 | -3
COCCNCc1ccccc1[N+](=O)[O-] | . | -1 | -2 | -2 | 4 | . | .
C=C(C)C(=O)Nc1cccc(C2=NOC3(C2)C[C@@H](C(N)=O)N(C(=O)c2cc([N+](=O)[O-])cc([N+](=O)[O-])c2C)C3)c1 (stereo partly specified) | i | -14 | 8 | 10* | 8 | -7 | -2
COc1ccc(CNCC(O)(c2ccccc2)c2ccccc2)cc1 | i | -1 | 8 | 19* | 6 | -4 | -1
